In PubChem BioAssay (NCI) one finds growth data, which are given here for 38 compounds.

Compounds without any hit were thinned out: in the full panel of roughly 83,000, 20% have a hit.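 For each line, cells grew in 96-well plates with the test compound present at a single concentration for 48 hours.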 Unmarked numbers belong to inactive results. Calls of active or inactive are those of the source. Rule for the calls: active = growth percent below 10; inactive = the rest.

This experiment has as its system MDA-MB-435 melanoma. Put plainly: NCI-60 one-dose screen, 48 h (100 = growth as untreated, 0 = no growth, -100 = all killed). To be noted: 10 µM unless noted.
As for `COc1cccc(-c2nn(-c3ccccc3)cc2-c2ccnc(NCCCN)c2)c1`, the growth was -6.82% (active). As for `Cn1cnc2c1c(=O)n(CCC(=O)Nc1ccc(F)cc1)c(=O)n2C`, the growth is 108%. Under `C=C(C)[C@@H]1CC[C@]2(C=O)CC[C@]3(C)[C@H](CC[C@@H]4[C@@]5(C)C/C(=C/c6cccnc6)C(=O)C(C)(C)[C@@H]5CC[C@]43C)[C@@H]12` stands 95.3%; under `CN(C)c1cccc2[nH]c(-c3[nH]ncc3Nc3ccnc(N)n3)nc12`, -90% (active).

Take `O=Cc1nc2ccccc2[nH]1`: the growth is 107%.

`COc1cc2nc(Cl)nc(Nc3cccc(C(=O)/C=C/c4ccc(Br)cc4)c3)c2cc1OC`: the growth is 89.6%.

Take `CC[C@H](CC[C@@H](C)[C@H]1CC[C@H]2[C@@H]3/C(=C/c4cccnc4)C(=O)C4=CC(=O)CC[C@]4(C)[C@H]3CC[C@]12C)C(C)C`: the growth was 99.7%. With `C=C(C)[C@@H]1CC[C@]2(c3nnc(-c4ccncc4)o3)CC[C@]3(C)[C@H](CC[C@@H]4[C@@]5(C)CCC(=O)NC(C)(C)[C@@H]5CC[C@]43C)[C@@H]12` the figure was 101%; with `COc1cc(NC(C)CN(CC(C)C)C(C)C)c2ncccc2c1` (stereo not drawn), 114%.

On to `Nc1c2c(nc3ccc(Cl)cc13)CC(c1ccccc1)CC2=O` (stereo not drawn), for which the growth was -39.7% (active).

As to `COC(=O)[C@]12CC[C@@H](C)[C@H](C)[C@@H]1C1=CC[C@@H]3[C@@]4(C)C[C@@H](O)[C@H](O)[C@@](C)(CO)C4=CC[C@@]3(C)[C@]1(C)CC2`, the growth was -53.1% (active). As to `CCC1C(=O)COC1=O` (stereo not drawn), the growth was 103%. With `C=C(C)[C@@H]1CC[C@]2(C)[C@H](CC=C3[C@@H]4CC(C)(C)CC[C@]4(C(=O)OC)CC[C@]32C)[C@@]1(C)CC/C(N)=N/O` the figure was 80.5%; with `O=C(/C=C/c1cccc2ccccc12)Nc1ncc(Cc2ccccc2)s1`, -64.7% (active); with `N#Cc1c(-c2ccc(O)cc2)c2c(N)nn(-c3ccccc3)c2[nH]c1=O`, 108%. Under `COc1ccc(-c2c(-c3nc4ccc(N5CCOCC5)cc4[nH]3)[nH]c(C)c2C(C)=O)cc1` stands 29.7%; under `c1ccc(-c2nc(Nc3ccc(-c4nc5ccccc5[nH]4)cc3)nc(N3CCOCC3)n2)cc1`, -81.1% (active); under `Cc1cc2nc3c4cc(Cl)ccc4n(CCN(C)C)c3nc2cc1C`, 1.97% (active). Under `Cc1cc(N2CCOCC2)nc(N(CCCNc2ccnc3cc(Cl)ccc23)Cc2ccco2)n1` stands -20.1% (active); under `Cc1cc(N(CCNc2ccnc3cc(Cl)ccc23)Cc2ccco2)nc(Cl)n1`, 30.1%; under `COc1ccc(/C=C/C(=O)NCCO)cc1`, 104%. As to `O=C1NC(c2ccc(Cl)c(Cl)c2)=C/C1=C\c1ccccc1`, the growth is 86.6%. Turning to `N#C/C(=C\c1ccc(-c2ccccc2)o1)c1nc(-c2ccco2)cs1`, the growth was 99.2%. On to `C=C1C(=O)O[C@H]2[C@H]1CC/C(COC(=O)NCc1c[nH]c3ccccc13)=C\CC[C@@]1(C)O[C@@H]21`, for which the growth is 46.9%. With `Cn1cc(-c2csc(-c3cn(CCN)c4ccccc34)n2)c2cccnc21` the figure was 16.6%; with `C=C(C)[C@@H]1CC[C@]2(C)[C@H](CC[C@@H]3[C@H]4[C@H]5OC[C@@]4(CCC5(C)C)CC[C@]32C)[C@@]1(C)CCCN`, 49.2%; with `CC[C@]12C=CCN3CC[C@@]4(c5cc([C@H]6CCC(=O)N6)c(OC)cc5N(C)[C@H]4[C@@](O)(C(=O)OC)[C@@H]1OC(C)=O)[C@@H]32`, 107% [2.5 µM]. Under `COc1cc2c(cc1-c1c(C)noc1C)ncc1nc(C3CCCCC3)n([C@@H](C)COC(F)F)c12` stands 28.2%; under `COc1ccc(/C=C(\C#N)c2cc3ccccc3n2S(C)(=O)=O)cc1`, 6.05% (active); under `CCc1cccc(CC)c1NC(=O)c1sc2nc3c(cc2c1N)CCCC3`, 7.29% (active).

On to `O=C1CCC/C=C\C[C@H]2C=C(Cl)C(=O)/C2=C/C[C@H](CCCCC(F)(F)F)OC(=O)CCC/C=C\C[C@H]2C=C(Cl)C(=O)/C2=C/C[C@H](CCCCC(F)(F)F)O1`, for which the growth is -14.3% [7.5 µM] (active).

Consider `COc1cc(-c2cc3ncccc3c3nc(N)c4cccnc4c23)cc(OC)c1OC`, for which the growth was -33.7% (active). Under `COC(=O)[C@]12CC[C@@H](C)[C@H](C)[C@@H]1C1=CC[C@@H]3[C@@]4(C)C[C@@H](OC(C)=O)[C@H](O)[C@@](C)(CO)[C@@H]4[C@H](O)C[C@@]3(C)[C@]1(C)CC2` stands -96.4% (active); under `Cc1ccc(N(CC(=O)Nc2ccc(S(=O)(=O)NC3CCN(C)CC3)cc2)S(=O)(=O)c2ccc(Cl)cc2)cc1`, -44.3% (active). With `N#CC1=C(N)Oc2ccc3ccccc3c2C1c1ccccc1` (stereo not drawn) the figure was -21.6% (active); with `COc1ccc(C(=O)/C=C/c2cc(-c3cc(OC)c(OC)c(OC)c3)n[nH]2)cc1OC`, -71.6% (active); with `Cn1c(/C(C#N)=C/c2ccc3ccccc3c2)cc2ccccc21`, -14.7% (active).

`CCN(CC)c1ccc(/C=C/c2cc(C)c3ccccc3n2)cc1`: the growth was -6.87% (active).
